Screens from PubChem.
In the library only some 19% were active in any assay of this set; here they are far more common.
TDP1 cell noCPT: qHTS for Inhibitors of human tyrosyl-DNA phosphodiesterase 1 (TDP1): qHTS in cells in absence of CPT. DT40 Tdp1-/- hTDP1 cells, no CPT, ATP luminescence, 48 h. Potency, µM (top dose mostly 46.2 µM), without a hit: at the highest dose activity change, negative = growth inhibition, actives largely listed as inhibitors. hit rate 15% among 420,000. AID 686978, 2013; also: potency is read from the fitted curve at half-maximal effect; nearly all actives have a fitted effect of over 55% in size
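Stably hTDP1-transfected Tdp1-null chicken DT40 cells were treated with library compounds minus camptothecin and grown for at least 48 hr at 37 °C, after which cellular ATP was quantified by luminescence.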
DT40 TDP1 CPT: qHTS for Inhibitors of human tyrosyl-DNA phosphodiesterase 1 (TDP1): qHTS in cells in presence of CPT; chicken DT40 Tdp1-/-;hTDP1 cells + 20 nM CPT, ATP luminescence, 48 h; hit rate 12% among 420,000; AID 686979, 2013; Potency, µM (series often up to 46.2 µM), inactives show at the top dose activity change, negative = growth inhibition, actives largely listed as inhibitors; also: potency is read from the fitted curve at half-maximal effect; nearly all actives have a fitted effect of over 55% in size
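Cell growth measured by CellTiter-Glo luminescence after a minimum 48 h, 37 C compound exposure with 20 nM CPT in Tdp1-knockout DT40 cells stably expressing hTDP1, seeded 400/well; qHTS titration format.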
IL1B secr inh: qHTS for Inhibitors of Inflammasome Signaling: IL-1-beta AlphaLISA Primary Screen; THP-1 LPS/ATP IL-1B secretion, AlphaLISA, 16 h; hits give low values; activity change, % at 57.5 µM; hit rate 4.7% among 360,000; AID 743279, 2014; in the data active = activity change below about -50%; inconclusive = mostly about -30% to -49%
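THP-1 cells pretreated 1 hr with compounds (up to 57.5 uM final), then stimulated with LPS (250 ng/mL final) plus ATP (1.25 mM final); secreted IL-1B measured by AlphaLISA after 16 hr, decreased signal indicating inhibition.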
HT1080-NT tox: qHTS for induction of synthetic lethality in tumor cells producing 2HG: qHTS for the HT-1080-NT fibrosarcoma cell line. HT-1080-NT fibrosarcoma viability, CellTiter-Glo ATP luminescence, 48 h. Potency, µM (highest dose often 46.1 µM), for the others: top-dose activity, negative = less viability, actives largely listed as cytotoxic. hit rate 1.6% among 360,000. AID 686970, 2013;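 also: NT is the 2HG producing partner of a matched IDH1 knockdown line; potency is read from the fitted curve at half-maximal effect; 0% = DMSO-treated cells and -100% = media-only wells without cells; nearly all actives have a fitted effect of over 55% in size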
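Read-out is CellTiter-Glo luminescence after 10 minutes at room temperature, following 48 hours' compound treatment of HT-1080-NT cells (750 cells/well, RPMI, 5% FBS, 37 degrees C).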
HT1080 IDH1KD tx: qHTS for induction of synthetic lethality in tumor cells producing 2HG: qHTS for the HT-1080-IDH1KD cell line. HT-1080 IDH1 knockdown viability, ATP luminescence, 48 h. Potency, µM (highest dose often 46.1 µM), inactives show at the top dose activity, negative = toxicity, usual class: cytotoxic. hit rate 2% among 360,000;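 also: potency is read from the fitted curve at half-maximal effect; 0% = DMSO wells and -100% = cell-free medium wells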
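Cytotoxicity counter-line: IDH1KD HT-1080, 48 h, CellTiter-Glo. Curves classed by r2, magnitude and activity.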
Starred values were filed as active, the others as inactive; ? = inconclusive; / = no result given; [ ] = another dose, or the depositor's remark. Unless noted, calls follow the shape of the dose curve; as a rule, active = well fitted curve in the direction sought with a large enough effect; inconclusive = small, poorly fitted or top-dose-only effect, or another doubt; inactive = no such curve, though single readings can be large; an effect the other way counts as inactive or inconclusive. Unless noted, % is scaled to controls: 0 for no effect and ±100 for the full control effect.

SMILES | TDP1 cell noCPT | DT40 TDP1 CPT | IL1B secr inh | HT1080-NT tox | HT1080 IDH1KD tx
Cc1cc(C)cc(C(N)=Nc2cccc(C#N)c2)c1 | ? | 10% | -13 | -2% | 3%
O=S1(=O)[C@H]2C[C@@H]3C=C[C@@]2(CN1Cc1cccc(F)c1)O3 | -1% | ? | 15 | 15% | 10%
Cc1c(C)n(Cc2ccc(F)cc2)c2ccc(C(=O)N3CCN(c4ccc(F)cc4)CC3)cc12 | 23µM* | 21µM* | / | / | /
CCC(CC)C(=O)N(C)c1c(C)nc2c(OCc3cccc(OC)c3)cccn12 | 21µM* | ? | 0 | -19% | -1%
COC(=O)c1c(-c2cccs2)csc1NC(=O)c1cccc(Cl)c1 | -27% | ? | / | / | /
CC(CCc1ccccc1)NC(=O)C1CCN(C(=O)c2sccc2-n2cccc2)CC1 (stereo not given) | 21µM* | ? | -17 | 7% | 0%
CCOC(=O)c1ccc(Nc2ccc(-c3ccc(OC)c(OC)c3)nn2)cc1 | 4.6µM* | ? | 15 | -27% | ?
NC(=S)N=Nc1c(O)[nH]c2c(Br)cc(Br)cc12 | 21µM* | ? | 63 | -2% | 0%
O=C(Nc1ccc2nc(-c3cccnc3)[nH]c2c1)c1ccccc1F | ? | ? | 176 | -17% | -1%
Cc1ccc(O)c(NC(=S)NC(=O)Cc2ccc(Cl)cc2)c1 | ? | ? | 86 | ? | ?
CC1=C(C(=O)OC2CCCCC2)C(c2ccccc2Br)NC(=O)N1 (stereo not given) | ? | ? | 0 | -4% | -6%
CCN1C(=O)CC(N2CCN(c3ccc(C(=O)c4ccccc4)cc3)CC2)C1=O (stereo not given) | 23µM* | ? | -28 | -2% | -1%
COc1ccc(CNC(=O)N2CCN(c3ccccc3)CC2)cc1 | -6% | 4% | -14 | 13% | 8%
Cc1ccc(C)c(S(=O)(=O)NC(C)C(=O)Nc2ccc(-c3nc4ccccc4s3)cc2)c1 (stereo not given) | ? | -2% | 1 | -14% | -19%
O=C(Cn1c(=O)n(-c2ccc(F)c(Cl)c2)c(=O)c2sc3ccccc3c21)NC1CCCCC1 | -2% | -20% | / | / | /
Cn1ccnc1CN1CCCCC1C(=O)Nc1ccc(Oc2cccnc2)cc1 (stereo not given) | 23µM* | 15µM* | 55 | ? | ?
COc1cc2nc(Nc3ccc(C)c(Cl)c3)nc(N)c2cc1OC | ? | ? | -94* | ? | 13µM*
CN(C)Cc1c(C(=O)N/N=C/c2cccc(OCc3ccc(F)cc3)c2)nnn1-c1nonc1N | -11% | -2% | 12 | 11% | 10%
COc1cccc(-c2csc(N3CCN(C(=S)Nc4cccc(C)c4)CC3)n2)c1 | ? | -29% | ? | -22% | -14%
CCC1CCCCN1C(=O)COC(=O)c1ccc(Br)o1 (stereo not given) | 2% | -15% | 15 | -5%[9.24 µM] | 5%
CN1C(=O)CSC1=Nc1ccc(Br)cc1 | 0% | 8% | -21 | 11% | 6%
CCOc1ccc(NC(=O)c2cnn(-c3ccc(C)c(Cl)c3)c2C2CCNCC2)cc1 | ? | 23µM* | / | / | /
NS(=O)(=O)c1ccc(CNc2ncnc3sccc23)cc1 | ? | ? | 11 | -15% | -13%
COc1cc(/C=N/NC(=O)c2cccs2)ccc1O | 1% | -15% | 4 | 8% | -5%
CCC(CC)C(=O)N(C)c1c(C)nc2c(OCc3cccc(Cl)c3)cccn12 | 12µM* | 21µM* | 19 | -18% | -29%
SMILES | TDP1 cell noCPT | DT40 TDP1 CPT | IL1B secr inh | HT1080-NT tox | HT1080 IDH1KD tx
Cc1nn(Cc2ccccc2)c2c1C(c1cccc(Cl)c1)C(C#N)=C(N)O2 (stereo not given) | 18µM* | 23µM* | 62 | -24% | ?
O=C(C1CCCCC1)N1CCN=C1SCc1cccc([N+](=O)[O-])c1 | ? | ? | -94* | -3% | -17%
COc1cc(OC)c(NC(=O)N2CCN3CCCCC3C2)cc1Cl (stereo not given) | -2% | 9% | / | / | /
O=C(c1cccc(F)c1)N1CCC2(CCCN(c3cccc(-c4ccccc4)c3)C2)CC1 | ? | -3% | / | / | /
CCOC(=O)/C(=N\Nc1ccc(C(C)=O)cc1)c1csc(Nc2ccccc2)n1 | 10µM* | ? | 3 | 16µM* | 16µM*
O=C(NCc1ccc(F)cc1F)[C@@H]1CCCN1C(=O)[C@@H]1CCCN1C(=O)c1ccccc1 | -22% | -28% | -95* | 5% | 1%
CC(NC(=O)c1cc2ccccn2n1)c1ccccc1 (stereo not given) | 0% | -11% | / | / | /
N#Cc1cccc(-c2nc3cnc(Nc4ccccc4)nc3n(C[C@H]3CCCO3)c2=O)c1 | -5% | 9% | / | / | /
COc1cc(C(=O)OCC(=O)NCc2ccco2)cc(OC)c1OC | -18% | 1% | -67* | 6% | 2%
O=C(CNS(=O)(=O)N1CCOCC1)N/N=C/c1cccnc1 | -12% | 32% | 15 | -4% | -1%
